Measured values from ChEMBL document CHEMBL3433997, “St. Jude Leishmania screening dataset” (2016).

Key:
Format in all cases: functional
[1] = molecular target: Solute carrier family 2, facilitated glucose transporter member 1 (Homo sapiens) (UniProt P11166); experiment: ST_JUDE_LEISH: Cytotoxicity at 2uM final concentration against transgenic Leishmania Mexicana promastigotes LmGLUT1 that are glucose transport deficient and complemented with the human glucose transporter GLUT1. Activity is measured by DNA content using SYBR green in vitro
Solute carrier family 2, facilitated glucose transporter member 1 (Homo sapiens), sequence (P11166 whole entry): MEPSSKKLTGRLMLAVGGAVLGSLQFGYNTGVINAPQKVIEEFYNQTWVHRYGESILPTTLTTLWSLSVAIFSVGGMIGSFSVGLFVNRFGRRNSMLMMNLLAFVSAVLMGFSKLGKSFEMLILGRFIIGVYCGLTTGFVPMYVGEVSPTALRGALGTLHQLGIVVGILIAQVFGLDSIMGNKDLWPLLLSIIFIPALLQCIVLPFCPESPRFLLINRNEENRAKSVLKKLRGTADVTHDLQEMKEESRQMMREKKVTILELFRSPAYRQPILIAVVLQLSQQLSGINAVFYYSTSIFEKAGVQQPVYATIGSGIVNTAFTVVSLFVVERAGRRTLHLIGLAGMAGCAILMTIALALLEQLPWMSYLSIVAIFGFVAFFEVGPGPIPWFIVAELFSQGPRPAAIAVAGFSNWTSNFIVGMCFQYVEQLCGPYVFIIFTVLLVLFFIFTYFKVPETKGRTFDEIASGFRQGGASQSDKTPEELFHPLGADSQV

[2] = molecular target: Hexose transporter 1 (Plasmodium falciparum) (UniProt O97467); experiment: ST_JUDE_LEISH: Cytotoxicity at 2uM final concentration against transgenic Leishmania Mexicana promastigotes LmPfHT that are glucose transport deficient and complemented with the Plasmodium falciparum hexose transporter. Activity is measured by DNA content using SYBR green in vitro
[3] = molecular target: Glucose transporter (Leishmania mexicana) (UniProt O61059); experiment: ST_JUDE_LEISH: Cytotoxicity at 2uM final concentration against transgenic Leishmania Mexicana promastigotes LmGT2 that are glucose transport deficient and complemented with the L. Mexicana glucose transporter 2. Activity is measured by DNA content using SYBR green in vitro

For `Oc1c(C(Nc2ccccn2)c2ccc(Cl)cc2Cl)ccc2cccnc12` (stereo unspecified), the inhibition [1] was 3.22%, the inhibition [2] was 5.81% and the inhibition [3] was 0.74%.

`COCc1nc(N)nc(N)c1-c1ccc(Cl)c(Cl)c1` gave an inhibition [1] of -0.03%, an inhibition [2] of 0.2% and an inhibition [3] of 0.08%.

In the case of `Cc1cc(C)cc(OCC(O)CN(CCN2CCOCC2)C(=O)Nc2ccc(Br)cc2)c1` (stereo unspecified), the inhibition [1] is reported as 12.2%, the inhibition [2] is reported as 9.85% and the inhibition [3] is reported as 13.4%.

Compound `CCCCCNc1nc(Nc2ccccc2C)nc2ccccc12` has an inhibition [1] of 29.1%, an inhibition [2] of 22.7% and an inhibition [3] of 11%.

`COc1ccc2c(c1)[nH]c1c(/C=C/c3ccc([N+](=O)[O-])cc3)nccc12` gave an inhibition [1] of 3.75%, an inhibition [2] of 4.42% and an inhibition [3] of 3.6%.

`COc1ccc(C=Cc2ccc(-c3c(C)[nH]c(C)c(Cl)c3=O)cc2)cc1OC` gave an inhibition [1] of -0.83%, an inhibition [2] of -2.94% and an inhibition [3] of 0.92%.

`CCN(CC)CCN(CCN(CC)CC)c1ccc2c(c1)Sc1c(Cl)ccc(Cl)c1S2` showed an inhibition [1] of 1.42%, an inhibition [2] of 6.29% and an inhibition [3] of 3.91%.

Work on `Cc1ccc(-c2nnc(Nc3ccc(OCC(N)=O)cc3)c3ccccc23)cc1S(=O)(=O)NCC1CCCO1` (stereo unspecified) yielded an inhibition [1] of 1.11%, an inhibition [2] of 3.81% and an inhibition [3] of 2%.

`CN1Cc2cc(NC(=O)/C=C/c3ccccc3Cl)ccc2C(C)(C)C1` showed an inhibition [1] of 10.7%, an inhibition [2] of 8.21% and an inhibition [3] of 6.98%.

In the case of `CC1CCC(NC(=O)c2nn(-c3ccc(Cl)cc3)c(=O)c3ccccc23)CC1` (stereo unspecified), the inhibition [1] is reported as 1.52%, the inhibition [2] is reported as 1.39% and the inhibition [3] is reported as -0.26%.

`Cc1cccc2nc(-c3cccc(-c4ccc(CNCc5ccc(S(C)(=O)=O)cc5)cc4)c3)[nH]c12` was tested, and the inhibition [1] was 11.9%, the inhibition [2] was 6.88% and the inhibition [3] was 7.97%.

In the case of `Cc1c(CC(=O)NCCC2CCN(CCCCCNC(=O)/C=C/c3ccc(Cl)c(Cl)c3)CC2)sc2ccc(Cl)cc12`, the inhibition [1] is reported as 4.42%, the inhibition [2] is reported as 5.42% and the inhibition [3] is reported as 6.13%.
